# Measurements published in PubChem BioAssay (NCATS).
# “And” between values parts separate entries of the source, which are not always exact repeats. Equal entries are not always repeated. Results filed as inconclusive are left out. Where a call stands in place of a potency, no number is given. Unmarked numbers belong to inactive results. The source made the active and inactive calls. Calls follow the shape of the dose curve; as a rule, active = well fitted inhibition curve with a large enough effect; inconclusive = small, poorly fitted or top-dose-only effect; inactive = flat fitted curve, though single readings scatter. Where a SMILES comes first, the peptide text is derived from it. Bridges are numbered along the chain shown (N, C = ends). [ ]: non-standard residue; d: D form. The star is where a group is joined. X1 = CCC(C)C(N)C1=NC(C(=O)*)CS1; dOrn = NCCC[C@@H](N)C(=O)O
# Key:
# Experiment in all cases: Cytotoxic Profiling of Annotated Libraries Using Quantitative High-Throughput Screening (AID 1296008); also: nearly all actives have a fitted effect of over 60% in size
# Settings in all cases: Five cell lines viability, CellTiter-Glo ATP luminescence, 48-72 h; max response: stronger effect = lower value
# CRL-7250 = normal cell line; tested on: CRL-7250
# In short: (§1)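 Cells exposed to compounds for 48 or 72 hr at 37 degrees Celsius. Viability read as ATP-coupled luminescence with CellTiter-Glo after 10 min at room temperature.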
# HEK293 = tested on: HEK293
# In short: as §1
# HaCat = tested on: HaCat
# In short: as §1
# Potency is read from the fitted curve at half-maximal effect.
smiles,measurement,setting,value
CC(C)C(C#N)O[C@@H]1O[C@H](CO[C@@H]2OC[C@](O)(CO)[C@H]2O)[C@@H](O)[C@H](O)[C@H]1O (stereo partly specified),max response,CRL-7250,0.582%
same,outcome,HEK293,inactive
same,outcome,HaCat,inactive
O=C(OCC12OC1C=CC(OC(=O)c1ccccc1)C2O)c1ccccc1 (stereo unspecified),max response,CRL-7250,4.27%
same,outcome,HEK293,inactive
same,max response,HaCat,0.27%
COc1ccc(C(=O)O[C@H]2CC(C)=CC[C@@]3(C)[C@@H](OC(C)=O)C[C@@](O)(C(C)C)[C@H]23)cc1,max response,CRL-7250,-4.18%
same,outcome,HEK293,inactive
same,outcome,HaCat,inactive
CCS(=O)(=O)N1CCC([C@@H](C)n2c(C)c(C(=O)NCc3c(OC)cc(C)[nH]c3=O)c3ccccc32)CC1,outcome,CRL-7250,inactive
same,outcome,HEK293,inactive
same,outcome,HaCat,inactive
CCc1nc(C(N)=O)c(Nc2ccc(N3CCC(N4CCN(C)CC4)CC3)c(OC)c2)nc1NC1CCOCC1,Potency,CRL-7250,5.24 µM (active)
same,Potency,HEK293,1.61 µM (active) and 1.32 µM (active)
same,Potency,HaCat,2.55 µM (active)
CNC(=O)c1ccc(Nc2ncc(C(F)(F)F)c(NCc3nccnc3N(C)S(C)(=O)=O)n2)cc1,Potency,CRL-7250,4.17 µM (active)
same,Potency,HEK293,5.17 µM (active)
same,Potency,HaCat,7.31 µM (active) and 2.95 µM (active)
CCOC(=O)N1CCC(NCCNC(=O)c2ccccc2C)CC1,max response,CRL-7250,3.66%
same,outcome,HEK293,inactive
same,max response,HaCat,-7.3%
CCC(C)C(N)C1=NC(C(=O)N[C@@H](CC(C)C)C(=O)N[C@H](CCC(=O)O)C(=O)N[C@H](C(=O)N[C@H]2CCCCNC(=O)[C@H](CC(N)=O)NC(=O)[C@@H](CC(=O)O)NC(=O)[C@H](Cc3cnc[nH]3)NC(=O)[C@@H](Cc3ccccc3)NC(=O)[C@H]([C@@H](C)CC)NC(=O)[C@@H](CCCN)NC2=O)[C@@H](C)CC)CS1 (stereo partly specified) (X1-L[dE]IK[dOrn]I[dF]H[dD]N; lactam 4-C),max response,CRL-7250,2.99% and -28%
same,max response,HEK293,-1.63% and -10.3%
same,outcome,HaCat,inactive
O=C(c1ccc(C#Cc2cccc(F)c2)cn1)N1CC2CC2C1 (stereo unspecified),outcome,CRL-7250,inactive
same,outcome,HEK293,inactive
same,outcome,HaCat,inactive
C[C@@H]1CC[C@]2(C)C3(C)CC[C@@]2(OC3=O)[C@@]12C[C@H](c1ccoc1)OC2=O,max response,CRL-7250,-6.81%
same,outcome,HEK293,inactive
same,max response,HaCat,-0.0916%
CCCCS(=O)(=O)Nc1ncnc(OCCOc2ncc(Br)cn2)c1-c1ccc(Br)cc1,max response,CRL-7250,-8.77%
same,outcome,HEK293,inactive
same,outcome,HaCat,inactive
CC1CC(O)CC(C)(C)C1(O)CCO (stereo unspecified),max response,CRL-7250,-5.35%
same,outcome,HEK293,inactive
same,outcome,HaCat,inactive
C=C[C@H]1[C@H](O[C@@H]2O[C@H](CO)[C@@H](O)[C@H](O)[C@H]2O)OC=C2C(=O)OCC[C@]21O,max response,CRL-7250,0.194%
same,outcome,HEK293,inactive
same,outcome,HaCat,inactive
CCCC(N[C@@H](C)C(=O)N1[C@H](C(=O)O)C[C@@H]2CCCC[C@@H]21)C(=O)OCC (stereo partly specified),outcome,CRL-7250,inactive
same,outcome,HEK293,inactive
same,outcome,HaCat,inactive
C=C1C(=O)OC2/C=C(\C)CC/C=C(\C(=O)O)CC/C=C(\C)CCC12 (stereo unspecified),outcome,CRL-7250,inactive
same,outcome,HEK293,inactive
same,outcome,HaCat,inactive
CN1C(=O)c2ccccc2-n2c(nc3ccccc3c2=O)/C1=C/c1ccccc1,outcome,CRL-7250,inactive
same,outcome,HEK293,inactive
same,max response,HaCat,-6.39%
CC1C/C=C/C=C\CCCCC(O)C/C=C/C(=O)O1 (stereo unspecified),max response,CRL-7250,4.17%
same,outcome,HEK293,inactive
same,max response,HaCat,-3.25%
CCOc1c2c(c(OCC)c3ccccc13)C(=O)N(c1ccc(CC(=O)NS(=O)(=O)c3ccccc3)cc1)C2,max response,CRL-7250,-1.51%
same,outcome,HEK293,inactive
same,max response,HaCat,-7.44%
CC(=O)O[C@@H]1C[C@]2(C)[C@@]3(CCC4[C@@]5(C)CC[C@H](O[C@@H]6O[C@H](C(=O)O)[C@@H](O)[C@H](O[C@@H]7O[C@H](CO)[C@H](O)[C@H](O)[C@H]7O[C@@H]7O[C@@H](C)[C@H](O)[C@@H](O)[C@H]7O[C@@H]7OC[C@](O)(CO)[C@H]7O)[C@H]6O[C@@H]6O[C@H](CO)[C@H](O)[C@H](O)[C@H]6O)C(C)(C)C5CC[C@]42C)O[C@@H](O)[C@]12C3CC(C)(C)[C@@H](OC(=O)/C=C/c1ccc(O)c(O)c1)[C@@H]2OC(=O)/C=C/c1ccccc1 (stereo partly specified),max response,CRL-7250,3.23%
same,outcome,HEK293,inactive
same,outcome,HaCat,inactive
Cn1c(=O)c2nc(/C=C/c3cccc(Cl)c3)n(C)c2n(C)c1=O,outcome,CRL-7250,inactive
same,outcome,HEK293,inactive
same,max response,HaCat,-5.76%
c1ccc(C(OC2CCN(CCCc3nn[nH]n3)CC2)c2ccccc2)cc1,outcome,CRL-7250,inactive
same,outcome,HEK293,inactive
same,outcome,HaCat,inactive
CC1(C)CC2C3=CCC4C5(C)CCC(OC6OC(C(=O)O)C(O)C(O)C6OC6OC(CO)C(O)C(O)C6OC6OC(CO)C(O)C(O)C6O)C(C)(CO)C5CCC4(C)C3(C)CCC2(C)C(OC2OCC(O)C(OC3OC(CO)C(O)C(O)C3O)C2O)C1O (stereo unspecified),max response,CRL-7250,2.95%
same,outcome,HEK293,inactive
same,outcome,HaCat,inactive
COc1cc2c(cc1O)C1(OC)Cc3ccc4c(c3C1N(C)CC2)OCO4 (stereo unspecified),max response,CRL-7250,-5.51%
same,outcome,HEK293,inactive
same,max response,HaCat,-3.77%
C[C@@H]1O[C@@H](OC[C@H]2O[C@@H](OCC3CCC4CC3C4(C)C)[C@H](O)[C@@H](O)[C@@H]2O)[C@H](O)[C@H](O)[C@H]1O (stereo partly specified),max response,CRL-7250,-0.807%
same,outcome,HEK293,inactive
same,outcome,HaCat,inactive
C=CC1(C)C=C2C(=O)CC3C(C)(C)CCCC3(C(=O)O)C2(O)CC1 (stereo unspecified),outcome,CRL-7250,inactive
same,outcome,HEK293,inactive
same,outcome,HaCat,inactive
CNC(=O)[C@H]1O[C@@H](n2cnc3c(NCc4ccc(N)c(I)c4)ncnc32)[C@H](O)[C@@H]1O,max response,CRL-7250,-3.43%
same,outcome,HEK293,inactive
same,max response,HaCat,-7.91%
NC(=O)[C@H]1CCCCc2c1[nH]c1ccc(Cl)cc21,outcome,CRL-7250,inactive
same,outcome,HEK293,inactive
same,max response,HaCat,-14.2%
C/C=C/C=C/C(CC(=O)O)Nc1ccc(C=O)cc1 (stereo unspecified),outcome,CRL-7250,inactive
same,outcome,HEK293,inactive
same,outcome,HaCat,inactive
CC(=O)c1c(O)cc2cccc3c2c1CC(C)(O)O3 (stereo unspecified),outcome,CRL-7250,inactive
same,outcome,HEK293,inactive
same,outcome,HaCat,inactive
C/C=C1/[C@H](O[C@@H]2O[C@H](CO)[C@@H](O)[C@H](O)[C@H]2O)OC=C(C(=O)OC)[C@H]1CC(=O)O[C@@H]1O[C@H](CO)[C@@H](O)[C@H](O)[C@H]1O,outcome,CRL-7250,inactive
same,outcome,HEK293,inactive
same,outcome,HaCat,inactive
C=C1C(OC(C)=O)C(=O)C2C(C)(C)C(OC(C)=O)CCC2(C)C1CC(OC(C)=O)/C(C)=C/COC(C)=O (stereo unspecified),max response,CRL-7250,0.124%
same,outcome,HEK293,inactive
same,outcome,HaCat,inactive
C[C@@H]1O[C@@H](O[C@H]2[C@H](O[C@H]3CC[C@@]4(C)C(CC[C@]5(C)C4CC=C4[C@@H]6CC(C)(C)CC[C@]6(C(=O)O)CC[C@]45C)[C@]3(C)CO)OC[C@H](O)[C@@H]2O)[C@H](O)[C@H](O[C@@H]2OC[C@@H](O)[C@H](O)[C@H]2O)[C@H]1O (stereo partly specified),max response,CRL-7250,0.8%
same,outcome,HEK293,inactive
same,max response,HaCat,3.75%
Cc1cc(C)cc(NC(=O)Cc2ccc(OC(C)(C)C(=O)O)cc2)c1,max response,CRL-7250,0.247%
same,outcome,HEK293,inactive
same,outcome,HaCat,inactive
CC(C)(O)CNc1nc(Nc2ccnc(C(F)(F)F)c2)nc(-c2cccc(C(F)(F)F)n2)n1,max response,CRL-7250,-2.34% and 1.41%
same,Potency,HEK293,14.8 µM (active)
same,outcome,HaCat,inactive
CC(=O)N1c2ccccc2C2(O)CC3C(=O)NC(CC(C)C)C(=O)N3C12 (stereo unspecified),max response,CRL-7250,1.79%
same,outcome,HEK293,inactive
same,outcome,HaCat,inactive
O=C1N(CC2CCCCN2)CCN1c1ccccc1 (stereo unspecified),max response,CRL-7250,-3.2%
same,outcome,HEK293,inactive
same,outcome,HaCat,inactive; activator
COc1cc(/C=C/c2cc(O)cc(O[C@@H]3O[C@H](CO)[C@@H](O)[C@H](O)[C@H]3O)c2)ccc1O,max response,CRL-7250,2.61%
same,outcome,HEK293,inactive
same,outcome,HaCat,inactive
